Results as given in PubChem BioAssay (Tox21).
Values joined by “and” are separate entries in the source; they are usually repeats but may differ in a detail not shown here. Equal entries are not always repeated. Records with an inconclusive call do not appear. Active and inactive are the calls of the source. Unless noted, calls follow the shape of the dose curve; as a rule, active = well fitted curve in the direction sought with a large enough effect in the repeat runs; inconclusive = weak or mixed curves; inactive = no such curve, though single readings can be large; an effect the other way counts as inactive or inconclusive.

Columns and labels:
[1] = biological target: Thyrotropin receptor (Homo sapiens) (UniProt P16473); assay: qHTS assay to identify small molecule agonists of the thyroid stimulating hormone receptor (TSHR) signaling pathway (AID 1224843; calls by dose curve; also: nearly all actives have a fitted effect of over 45% in size)
Summary of the method: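 HEK293 cells stably bearing the thyrotropin receptor were plated at 800 cells/well and challenged with compound (30 min, RT). Accumulated cAMP was quantified via cAMP-d2 competing for cryptate-tagged antibody.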

[2] = qHTS assay to identify small molecule agonists of H2AX (AID 1224845; active = well fitted activation curve with a large enough effect in the signal ratio in the repeat runs, not every such curve was filed as active; the % refers to the signal ratio)
Summary of the method: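 Phospho-H2AX Ser139 measured by HTRF (ex 320 nm; em 665 and 620 nm) after 24 hr antibody incubation. Compounds, 15 concentrations, 0.76% DMSO, were applied to CHO-K1 cells for 3hr at 37C before lysis.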

[3] = qHTS assay to identify small molecule agonists of H2AX - cell viability counter screen (AID 1224847; calls by dose curve; also: nearly all actives have a fitted effect of over 30% in size; also: potency is read from the fitted curve at half-maximal effect)
Summary of the method: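 Viability of CHO-K1 (wild type) cells after 3 hr compound exposure was measured by CellTiter-Glo luminescence.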

[4] = qHTS assay to identify small molecule agonists of the estrogen related receptor (ERR) signaling pathway from Tox21 library (AID 1224849; calls by dose curve; also: nearly all actives have a fitted effect of over 15% in size); conditions: ERR reporter cell line, ONE-Glo luciferase, 18 h; at 92.4 µM (top of the series) unless noted
Summary of the method: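 ERR cells, 6 h pre-incubation 37 C/5% CO2; cpd in DMSO pinned; 18 h 37 C; ONE-Glo added, 30 min RT; luminescence read. Agonist mode, qHTS.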

[5] = qHTS RealTime-Glo MT Cell Viability Assay in HepG2 cells - 24 hour (AID 1224867); also: nearly all actives have a fitted effect of over 50% in size; also: potency is read from the fitted curve at half-maximal effect
Summary of the method: (§1)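 HepG2 cells were seeded at 600 cells/well together with NanoLuc luciferase and a cell-permeant prosubstrate, preincubated 5 h at 37 C/5% CO2, then pin-dosed with compounds in DMSO. Nonlytic luminescence from viable cells was read at each time point.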

[6] = A CellTox Green Cytotoxicity Assay to monitor cytotoxicity in HEK293 cells - 0 hour (AID 1224869); also: nearly all actives have a fitted effect of over 50% in size
Summary of the method: (§2)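 Nonlytic real-time cytotoxicity: HEK293 + CellTox Green reagent plated, 5 h preincubation, pintool compound addition (23 nL in DMSO), 37 C for 40 h, fluorescence measured at successive time points.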

[7] = qHTS RealTime-Glo MT Cell Viability Assay in HEK293 cells - 16 hour (AID 1224872); also: nearly all actives have a fitted effect of over 50% in size; also: potency is read from the fitted curve at half-maximal effect
Summary of the method: (§3)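 HEK293 cells were seeded at 600 cells/well together with NanoLuc luciferase and cell-permeant prosubstrate, preincubated 5 h at 37 C/5% CO2, then given compound in DMSO by pintool. Luminescence from viable-cell prosubstrate reduction was read repeatedly over 40 h.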

[8] = qHTS RealTime-Glo MT Cell Viability Assay in HepG2 cells - 8 hour (AID 1224873); also: nearly all actives have a fitted effect of over 55% in size; also: potency is read from the fitted curve at half-maximal effect
Summary of the method: (§4)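 Real-time viability: cells seeded at 600 per well together with NanoLuc and cell-permeant prosubstrate, compounds added after 5 h incubation. Luminescence tracked at 0, 8, 16, 24, 32 and 40 h of exposure.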

[9] = qHTS RealTime-Glo MT Cell Viability Assay in HEK293 cells - 40 hour (AID 1224874); conditions: RealTime-Glo luminescence; max response: stronger effect = lower value; also: nearly all actives have a fitted effect of over 50% in size; also: potency is read from the fitted curve at half-maximal effect
Summary of the method: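 Cells were seeded together with NanoLuc luciferase and a prosubstrate that viable cells reduce to a luciferase substrate. After a 5 h incubation at 37 C/5% CO2, compounds were added and luminescence was measured repeatedly during 40 h of treatment.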

[10] = A CellTox Green Cytotoxicity Assay to monitor cytotoxicity in HepG2 cells - 16 hour (AID 1224876); also: nearly all actives have a fitted effect of over 45% in size; also: potency is read from the fitted curve at half-maximal effect
Summary of the method: (§5)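 Read-out is fluorescence of a cyanine dye excluded from live cells that stains DNA of dead HepG2 cells, with signal proportional to cytotoxicity. Plates were read at 0, 8, 16, 24, 32 and 40 h after compound addition.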

[11] = qHTS RealTime-Glo MT Cell Viability Assay in HepG2 cells - 32 hour (AID 1224877); also: nearly all actives have a fitted effect of over 55% in size; also: potency is read from the fitted curve at half-maximal effect
Summary of the method: as §1

[12] = A CellTox Green Cytotoxicity Assay to monitor cytotoxicity in HepG2 cells - 24 hour (AID 1224878); also: nearly all actives have a fitted effect of over 45% in size; also: potency is read from the fitted curve at half-maximal effect
Summary of the method: as §5

[13] = A CellTox Green Cytotoxicity Assay to monitor cytotoxicity in HepG2 cells - 40 hour (AID 1224879); also: nearly all actives have a fitted effect of over 40% in size; also: potency is read from the fitted curve at half-maximal effect
Summary of the method: as §5

[14] = qHTS assay to identify small molecule antagonists of the estrogen related receptor (ERR) signaling pathway from Tox21 library (AID 1224848); also: nearly all actives have a fitted effect of over 50% in size; also: potency is read from the fitted curve at half-maximal effect
Summary of the method: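 Reading was by luminescence 30 min after ONE-Glo addition. Before that, ERR cells at 2,000 per well had rested 6 h at 37 C/5% CO2 and then received pin-tooled compounds in DMSO for 18 h at 37 C.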

[15] = qHTS RealTime-Glo MT Cell Viability Assay in HEK293 cells - 32 hour (AID 1224868); also: nearly all actives have a fitted effect of over 50% in size; also: potency is read from the fitted curve at half-maximal effect
Summary of the method: as §3

[16] = qHTS RealTime-Glo MT Cell Viability Assay in HepG2 cells - 40 hour (AID 1224870); also: nearly all actives have a fitted effect of over 50% in size; also: potency is read from the fitted curve at half-maximal effect
Summary of the method: as §4

[17] = A CellTox Green Cytotoxicity Assay to monitor cytotoxicity in HEK293 cells - 40 hour (AID 1224871); also: nearly all actives have a fitted effect of over 45% in size
Summary of the method: as §2

[18] = qHTS assay to identify small molecule agonists of the hypoxia (HIF-1) signaling pathway (AID 1224846; active = well fitted activation curve with a large enough effect in the signal ratio in the repeat runs, not every such curve was filed as active; the % refers to the signal ratio)
Summary of the method: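 Cell line: CellSensor HRE-bla ME-180; 2,000 cells/well; 0.5% dialyzed FBS; 5 h preincubation; DMSO compound pin transfer; 17 h, 37C, 5% CO2; CCF4-AM added; bla FRET signal scored for activation.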

[19] = qHTS assay to identify small molecule agonists of the hypoxia (HIF-1) signaling pathway - cell viability counter screen (AID 1224844; calls by dose curve; also: nearly all actives have a fitted effect of over 50% in size; also: potency is read from the fitted curve at half-maximal effect)
Summary of the method: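 ME-180 HRE-bla cells, 2,000/well, 0.5% dialyzed FBS; 5 hr settle, 17 hr compound at 37C/5% CO2; CCF4-AM reporter read first, then CellTiter-Glo luminescence after 30 min RT.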

[20] = A CellTox Green Cytotoxicity Assay to monitor cytotoxicity in HEK293 cells - 24 hour (AID 1224875); also: nearly all actives have a fitted effect of over 45% in size
Summary of the method: as §2
% is scaled to controls: 0 for no effect and ±100 for the full control effect.

Thyrotropin receptor (Homo sapiens), sequence (P16473 whole entry, looked up): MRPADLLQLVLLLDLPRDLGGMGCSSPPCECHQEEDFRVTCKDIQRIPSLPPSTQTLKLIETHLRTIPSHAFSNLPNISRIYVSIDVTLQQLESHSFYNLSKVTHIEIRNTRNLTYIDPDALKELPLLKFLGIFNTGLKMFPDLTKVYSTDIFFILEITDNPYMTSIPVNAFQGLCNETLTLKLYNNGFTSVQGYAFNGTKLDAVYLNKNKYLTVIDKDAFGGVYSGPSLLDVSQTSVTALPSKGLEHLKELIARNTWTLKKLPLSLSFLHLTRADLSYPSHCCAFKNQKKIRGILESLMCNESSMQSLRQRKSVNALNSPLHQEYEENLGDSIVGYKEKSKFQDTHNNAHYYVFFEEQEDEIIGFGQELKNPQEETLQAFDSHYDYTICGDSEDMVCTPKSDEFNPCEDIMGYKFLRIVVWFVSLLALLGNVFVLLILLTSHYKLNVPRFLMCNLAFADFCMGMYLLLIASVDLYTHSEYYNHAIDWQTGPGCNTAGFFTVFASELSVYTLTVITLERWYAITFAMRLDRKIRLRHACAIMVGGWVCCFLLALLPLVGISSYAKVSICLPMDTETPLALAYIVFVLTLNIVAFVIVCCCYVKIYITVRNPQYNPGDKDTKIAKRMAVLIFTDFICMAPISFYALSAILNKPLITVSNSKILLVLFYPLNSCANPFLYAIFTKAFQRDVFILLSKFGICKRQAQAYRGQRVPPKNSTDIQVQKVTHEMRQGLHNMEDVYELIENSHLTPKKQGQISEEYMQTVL

CNCCCC1c2ccccc2C=Cc2ccccc21
active: Potency [5] 21.3 µM | Potency [9] 23.9 µM | Potency [10] 23.9 µM | Potency [11] 23.9 µM | Potency [12] 23.9 µM | Potency [13] 23.9 µM
inactive: Potency [1] | Potency [2] | Potency [3] | activity change, positive = activation [4] -23.5% [at 42.5 µM] | Potency [6] | Potency [7] | Potency [8]

CC[C@H](NC(=O)c1cc(F)ccc1NS(=O)(=O)c1cccc2cccnc12)c1ccccc1
active: Potency [14] 32.5 µM | Potency [5] 52 µM | Potency [16] 52 µM | Potency [8] 41.3 µM | Potency [11] 52 µM
inactive: Potency [1] | Potency [2] | Potency [3] | activity change, positive = activation [4] -48.4% | Potency [15] | Potency [6] | Potency [17] | Potency [7] | max response [9] -13% | Potency [10] | Potency [12]

CCOc1cc(N)c(Cl)cc1C(=O)NCC1CN(Cc2ccc(F)cc2)CCO1 (centres undefined)
inactive: Potency [1] | outcome [18] | Potency [6] | Potency [16] | Potency [17] | Potency [10] | Potency [11] | Potency [12] | Potency [13]
active: Potency [15] 16.9 µM | Potency [7] 16.9 µM | Potency [9] 16.9 µM

C[N+](C)(C)CCOC(N)=O
inactive: Potency [19] | Potency [2] | Potency [3] | Potency [5] | Potency [15] | Potency [6] | Potency [16] | Potency [17] | Potency [7] | Potency [8] | max response [9] 0.438% | Potency [20] | Potency [10] | Potency [11] | Potency [12] | Potency [13]

NC(=O)Nc1ccc(Cl)c(Cl)c1
inactive: Potency [19] | outcome [18] | Potency [5] | Potency [6] | Potency [16] | Potency [17] | Potency [7] | Potency [8] | Potency [20] | Potency [10] | Potency [11] | Potency [12] | Potency [13]

CSc1ccc(Oc2ccc(S(N)(=O)=O)cc2CN(C)C)cc1C
inactive: Potency [19] | Potency [2] | outcome [18] | activity change, positive = activation [4] -34.7% | Potency [6] | Potency [16] | Potency [8] | Potency [20] | Potency [11]
active: Potency [15] 43.6 µM | Potency [9] 38.9 µM

CC1=NN(c2ccc(C(=O)O)cc2)C(=O)C1
inactive: Potency [19] | outcome [18] | Potency [3] | Potency [5] | Potency [15] | Potency [6] | Potency [16] | Potency [7] | Potency [8] | max response [9] -25.1% | Potency [20] | Potency [10] | Potency [11] | Potency [12] | Potency [13]

CN1CCN(CCCN2c3ccccc3Sc3ccc(S(=O)(=O)N(C)C)cc32)CC1
inactive: outcome [18] | activity change, positive = activation [4] -33.1% [at 42.5 µM] | Potency [6] | Potency [8]
active: Potency [14] 26.6 µM | Potency [10] 23.9 µM | Potency [12] 26.8 µM | Potency [13] 26.8 µM

Cc1cc2nc3ccc(=[N+](C)C)cc-3sc2cc1N
active: Potency [19] 5.35 µM | Potency [3] 24.7 µM | Potency [14] 0.531 µM | Potency [5] 16.9 µM | Potency [15] 2.39 µM | Potency [16] 21.3 µM | Potency [7] 2.13 µM | Potency [8] 9.52 µM | Potency [9] 2.13 µM | Potency [11] 19 µM
inactive: outcome [18] | activity change, positive = activation [4] -65.1% [at 42.5 µM] | Potency [6] | Potency [17] | Potency [20] | Potency [10] | Potency [12] | Potency [13]

Cc1oc(C)c(C(=O)Nc2ccccc2)c1C
active: Potency [15] 24.5 µM | Potency [7] 34.7 µM | Potency [9] 24.5 µM
inactive: Potency [19] | outcome [18] | Potency [6] | Potency [16] | Potency [17] | Potency [8] | Potency [20] | Potency [10] | Potency [12] | Potency [13]

CC(C)CCCC(=O)O
inactive: Potency [19] | Potency [2] | outcome [18] | Potency [14] | Potency [15] | Potency [6] | Potency [16] | Potency [7] | Potency [8] | max response [9] -12.3% | Potency [20] | Potency [10] | Potency [11] | Potency [12] | Potency [13]

Cc1cc(C(=C2C=CC(=Nc3ccc(S(=O)(=O)O)cc3S(=O)(=O)O)C=C2)c2ccc(Nc3ccc(S(=O)(=O)O)cc3)cc2)ccc1N
inactive: Potency [19] | outcome [18] | Potency [3] | Potency [5] | Potency [15] | Potency [6] | Potency [16] | Potency [17] | Potency [7] | Potency [8] | max response [9] -3.61% | Potency [20] | Potency [10] | Potency [12] | Potency [13]

CCC(=O)OC/C=C/c1ccccc1
inactive: Potency [19] | outcome [18] | Potency [3] | Potency [5] | Potency [15] | Potency [6] | Potency [16] | Potency [17] | Potency [7] | Potency [8] | max response [9] 1.64% and -7.61% | Potency [20] | Potency [10] | Potency [11] | Potency [12] | Potency [13]

CCN(CC)CCNC(=O)c1ccc(NC(C)=O)cc1
inactive: Potency [19] | Potency [2] | Potency [3] | Potency [15] | Potency [6] | Potency [16] | Potency [17] | Potency [7] | Potency [8] | Potency [20] | Potency [10] | Potency [12] | Potency [13]
